Experimental data reported in PubChem BioAssay (NCATS).
Activity calls are given as the source filed them. Calls follow the shape of the dose curve; as a rule, active = well fitted curve in the direction sought with a large enough effect; inconclusive = small, poorly fitted or top-dose-only effect, or another doubt; inactive = no such curve, though single readings can be large or run the other way.

What follows are compounds tested against Galactokinase (Homo sapiens) (UniProt P51570) (assay: qHTS Validation Assay for Inhibitors of Human Galactokinase (GALK) (AID 493189; also: 0% is about no effect)). Conditions: purified human GALK enzyme activity, qHTS 7-point titration; series mostly up to 57.5 µM; activity change, negative = inhibition: at the top concentration.
Sequence of Galactokinase (Homo sapiens) (P51570 whole entry, looked up): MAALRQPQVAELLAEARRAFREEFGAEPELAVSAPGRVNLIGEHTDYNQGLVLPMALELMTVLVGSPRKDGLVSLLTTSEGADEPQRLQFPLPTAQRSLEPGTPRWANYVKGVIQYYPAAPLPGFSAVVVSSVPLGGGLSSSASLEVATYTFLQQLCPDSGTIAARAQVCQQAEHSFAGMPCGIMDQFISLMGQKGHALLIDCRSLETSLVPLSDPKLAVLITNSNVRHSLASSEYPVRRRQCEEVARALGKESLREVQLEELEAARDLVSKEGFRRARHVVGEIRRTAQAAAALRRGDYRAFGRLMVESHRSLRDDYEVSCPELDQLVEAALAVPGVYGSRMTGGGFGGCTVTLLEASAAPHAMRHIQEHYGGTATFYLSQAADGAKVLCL
Source text: NIH Molecular Libraries Probe Production Centers Network [MLPCN]
NIH Chemical Genomics Center [NCGC]
Assay Submitter (PI): Kent Lai (University of Utah School of Medicine, 50 N Mario Capecchi Drive, Salt Lake City, UT 84132)
Inherited deficiency of galactose-1-phosphate uridyltransferase (GALT) can result in a potentially lethal disorder called Classic Galactosemia (OMIM 230400). Several lines of evidence indicate that an elevated level of galactose-1-phosphate (gal-1-p), the product of galactokinase (GALK), is a major, if not sole, pathogenic mechanism in patients with classic galactosemia. Therefore, finding inhibitors of GALK is a potential novel therapy for this inherent metabolic disease and is the long term goal of this project.
GALK (provided by the assay submitter) was assayed using ATP and D-(+)-Galactose (Sigma-Aldrich cat# G0750) as substrates. Promega Kinase-Glo Plus (cat# V3774) technology was used to detect the residual ATP following kinetic reaction. Briefly, the Kinase-Glo Plus contains Ultra-Glo [2] luciferase and D-luciferin which generates a bioluminescence signal from the remaining ATP.
NCGC Assay Protocol Summary:
Three uL/well of ATP-buffer solution (35 uM ATP, 20mM HEPES pH8.0, 5 mM MgCl2, 60 mM NaCl, 1 mM DTT, 0.01% BSA final concentration) was dispensed into 1536-well, assay plates (Greiner, solid white medium-binding plates) with Aurora Discovery BioRAPTR Flying Reagent Dispenser (FRD; Beckton-Dickenson). Compound solution (23 nL) was transferred to the assay plate using the Kalypsys 1536-pin tool. One uL/well GALK-galactose solution (5 nM GALK, 100 uM galactose, 20 mM HEPES pH8.0, 5 mM MgCl2, 60 mM NaCl, 1 mM DTT, 0.01% BSA final concentration) was then added using the FRD yielding a total kinase reaction volume of 4 uL/ well. After 1 hour of room temperature incubation, 4 uL Kinase-Glo Plus reagent was added for a final assay volume of 8 uL/ well. Luminescence was detected with the ViewLux plate reader (Perkin Elmer, Waltham, MA) after 10 min incubation using a 1 sec exposure time and 2x binning.

Row | Structure (SMILES) | activity change, negative = inhibition
1 | O=[N+]([O-])c1ccc(-c2nc(-c3ccc(F)cc3)c(-c3ccncc3)[nH]2)cc1 | -0.549% (inactive)
2 | COc1ccccc1N1CCN(CCN2C(=O)CC3(CCCC3)CC2=O)CC1 | 4.6% (inactive)
3 | Brc1ccc([C@H]2CN3CCSC3=N2)cc1 | -1.1% (inactive)
4 | C[C@]12CCC(=O)C=C1CC[C@@H]1[C@@H]2[C@@H](O)C[C@@]2(C)[C@H]1CC[C@]2(O)C(=O)COC(=O)CCC(=O)O | -4.45% (inactive)
5 | COc1cccc2c1[C@@H]1CN(CCCCn3c(=O)[nH]c4c(sc5ncc(-c6ccccc6)nc54)c3=O)C[C@@H]1CO2 | 0.105% (inactive)
6 | NC(N)=NCCCCN=C(N)N | -2.27% (inactive)
7 | CC(C)N(CCC(=O)c1ccc2ccccc2c1)Cc1ccccc1 | 0.627% (inactive)
8 | CN(C)c1cc2c(Nc3ccc4c(cnn4Cc4ccccc4)c3)ncnc2cn1 | -2.79% (inactive)
9 | O=C1NC(c2cccc([N+](=O)[O-])c2)=CCN1c1ccccc1O | -2.26% (inactive)
10 | C[N+](C)(C)CCO | -4.06% (inactive)
11 | Cn1cnc2c(NCc3ccccc3)nc(NCCO)nc21 | 4.9% (inactive)
